These results are taken from PubChem BioAssay AID1979 (Broad Institute, 2009).

Out of some 300,000 compounds screened, about 1,700 (0.57%) were called active. Another 2% or so got no clear call; they are omitted. Only a selection was taken, and actives are over-represented in it overall. Values without a mark were called inactive.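 The calls were made as follows: active = growth inhibition above about 58% in most replicates (limit read from the data, passing the limit was not always enough); inconclusive = exactly half the replicates above a set limit; inactive = most replicates below a set limit.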

This assay in a line: Candida growth reduction under fluconazole – CaCi-2 strain, Alamar Blue fluorescence, primary screen (AID 1979).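 Also: all wells also contain fluconazole at 8 µg/ml as a sub-toxic cotreatment; 0% = median of DMSO wells and 100% = median of geldanamycin control wells.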 The settings on record: C. albicans CaCi-2 (fluconazole-resistant clinical isolate) + fluconazole, 48 h, active compounds read high, concentration not given here.
Turning to `COc1ccc(/C=N/Nc2ncnc3sc4c(c23)CCCC4)cc1O`, the growth inhibition is 18.5%.
For `CC1(C)CC(N2CCN(C(c3ccccc3)c3ccccc3)CC2)=CC(=[N+]2CCCCC2)C1` the value was 95.7% (active); for `O=C1CCCN1C(=O)COc1ccc([N+](=O)[O-])cc1`, 4.3%.
Next, `Cn1c(N2CCOCC2)c(C=O)c2ccccc21`: -1.88%; `O=C(COC(=O)c1cccs1)Nc1ccccc1Cl`: 7.55%; `CCOC(=O)c1c(C)[nH]c(C(=O)OCC(=O)N2CCCC2=O)c1C`: -3.16%.
Next, `CCN1C(=O)[C@H]2[C@@H](c3ccc(-c4ccc(F)cc4)cc3)N[C@@](Cc3ccccc3)(C(=O)OC)[C@H]2C1=O`: -6.22%.
Turning to `Cc1ccc(NC(=O)COc2coc(CN3CCc4ccccc4C3)cc2=O)cc1Cl`, the growth inhibition was -1.39%.
For `Oc1ccc(CN2CCN(c3ncccn3)CC2)cc1` the value was -5.62%; for `Oc1c(C(c2ccccn2)N2CCOCC2)ccc2cccnc12` (stereo not drawn), 85.8% (active); for `C[C@@H]1O[C@@H](OC[C@H]2O[C@@H](Oc3c(-c4ccc(O)cc4)oc4cc(O)cc(O)c4c3=O)[C@H](O)[C@@H](O)[C@@H]2O)[C@H](O)[C@H](O)[C@H]1O`, 1.9%.
Next, `COc1cc(C(=O)OCC(=O)N(CC(C)C)C2CCS(=O)(=O)C2)ccc1OCC(C)C` (stereo not drawn): 5.68%.
Next, `CSc1nsc(SCC(=O)Nc2cc(C(=O)O)ccc2C)n1`: 17.7%.
For the compound `CCOc1cc(/C=N/NC(=O)c2cccc(S(=O)(=O)N3CCOCC3)c2)ccc1OCC(=O)N(C)C`, the growth inhibition was 3.22%.
For `COc1ccc(C(=O)NNC(=S)NC(=O)c2ccccc2)cc1` the value was 96.8% (active); for `CCOc1cc(C(=O)Nc2ccc(S(=O)(=O)Nc3cnc4ccccc4n3)cc2)cc(OCC)c1OCC`, 19.7%.
For `CCOc1ccc(S(=O)(=O)NCCC(=O)NCC(C)(C)N2CCOCC2)cc1` the value was -1.97%; for `CC(=O)N(CC(O)CO)c1c(I)c(C(=O)NCC(O)CO)c(I)c(C(=O)NCC(O)CO)c1I` (stereo not drawn), -2.27%; for `CCOC(=O)N1CCN(C(=O)c2ccc(S(=O)(=O)Nc3cccc(C(F)(F)F)c3)cc2)CC1`, -2.84%.
Next, `COc1cccc(/C=N/NC(=O)c2[nH]nc3c2CCc2ccccc2-3)c1O`: 89.9% (active).
As to `O=C(CCCCO)c1ccc(O)c(Cl)c1`, the growth inhibition was -0.4%.
In the case of `O=C(CC(c1ccccc1)c1cc(Cl)ccc1O)NCCN1CCOCC1` (stereo not drawn), the growth inhibition was -8.66%.
For `Clc1ccc(Nc2ccc3ccccc3n2)cc1` the value was -23.2%; for `CC1CCCCN1S(=O)(=O)CCNC(=O)c1ccccc1` (stereo not drawn), 0.685%; for `O=C(NCCC1CCCCN1S(=O)(=O)c1ccccc1)C(=O)NCC1CCCO1` (stereo not drawn), -4.24%.
For `CC(C)Oc1ccc(CCC(=O)NNC(=S)NCc2ccccc2)cc1` the value was 1.53%.
For `CCOC(=O)C1=C(c2ccccc2)NC(=O)NC1c1cc(OC)c(OC)cc1OC` (stereo not drawn) the value was 111% (active).
For the compound `CCC1(c2ccccc2)NC(=O)N(CC(=O)Nc2ccccc2C(=O)NC2CCCC2)C1=O` (stereo not drawn), the growth inhibition was 2.41%.
For `CN(C)c1ccc(/C=N\S(=O)(=O)c2ccccc2)cc1` the value was -0.179%; for `CCCCC(=O)NNC(=S)NC(=O)C(c1ccccc1)c1ccccc1`, 107% (active); for `Cc1csc(SCC(=O)Nc2sccc2C#N)n1`, 4.45%.
For `Cc1onc(NC(=O)c2ccc([N+](=O)[O-])o2)c1Br` the value was -0.786%; for `CCCCN(C(=O)CSCC(=O)Nc1ccc(OC)cc1)c1c(N)n(CCC)c(=O)[nH]c1=O`, -2.57%; for `CC1COc2ccccc2N1S(=O)(=O)c1ccccc1` (stereo not drawn), 99.8% (active).
For `Cc1ccn2c(=O)c(NC(=O)c3cccc4ccccc34)c(C)nc2c1` the value was 1.1%; for `O=c1[nH]c(/C=C/c2cccc(Br)c2)nc2ccccc12`, 3.62%.
With `COc1ccc(N/N=C2/CCCCC2=O)cc1`, the growth inhibition was -21.7%.
For the compound `O=[N+]([O-])c1ccc(O)c(/C=N/Nc2ccccc2[N+](=O)[O-])c1`, the growth inhibition was -1.45%.
For `S=c1[nH]nc(-c2cccs2)n1/N=C/c1cn(-c2ccccc2)nc1-c1ccc(Cl)cc1` the value was -0.57%; for `O=C(c1cn2ccccc2n1)N1CCc2c([nH]c3ccccc23)C1c1ccccn1` (stereo not drawn), -2.25%.
For `CCn1c(/C=C/c2ccc([N+](=O)[O-])o2)nc2ccccc2c1=O` the value was 99.4% (active); for `CC(=O)O[C@H]1CC[C@@]2(C)[C@@H](CC[C@@H]3[C@@H]2CC[C@]2(C)[C@@H](C(C)(C)O)C[C@@H]32)C1`, 1.13%.
Next, `COc1ccc(-c2cc(C(=O)NC(Cc3c[nH]c4ccccc34)C(=O)O)c(C)o2)cc1OC` (stereo not drawn): -7.28%; `Cc1nc2ccccc2c(=O)n1Cc1ccc([N+](=O)[O-])cc1`: -0.41%.
`COc1ccc(-c2nnc(SCC(=O)Nc3cccnc3Cl)n2C)cc1`: the growth inhibition was 6.53%.
Next, `CC(=O)Nc1cccc(C(=O)OCC(=O)c2ccc3c(c2)OCO3)c1`: 4.88%; `O=c1c(-c2cccc(Cl)c2)c[nH]n1-c1ccccc1`: 0.955%.
For `COc1cc(/C=C(\C#N)c2nc3ccccc3[nH]2)ccc1O` the value was 76.5% (active).
Next, `COc1cccc(CC(=O)Nc2nc(-c3ccc(OC)c(OC)c3)cs2)c1`: -0.204%; `Cc1ccc(NS(=O)(=O)c2ccc(N/N=C/c3ccccc3OCC(=O)O)c([N+](=O)[O-])c2)c(C)c1`: -7.09%.
With `CN(C)c1nc(NN)nc(Nc2ccc(F)cc2)n1`, the growth inhibition is 3.13%.
Next, `CC(=O)Nc1ccc(Nc2c3ccccc3nc3ccccc23)cc1`: 111% (active); `Cc1cccc(-n2nc3c(c2NC(=O)c2cc4ccccc4o2)CS(=O)(=O)C3)c1`: 7.71%.
Regarding `Cc1ccc(C(=O)NNC(=O)C(C)Oc2ccc3ccccc3c2)o1` (stereo not drawn), the growth inhibition was -0.807%.
For `Cc1ccc(-c2nnn(CC(=O)N(Cc3ccco3)C(C(=O)NC(C)(C)C)c3ccncc3)n2)o1` (stereo not drawn) the value was 115% (active).
For `Cc1ccccc1-n1c(SCC(=O)NCc2cccs2)nnc1-c1ccncc1` the value was 8.03%; for `CC(C)C(=O)N1CC(=O)Nc2ccc(F)cc2C1c1ccc(F)cc1` (stereo not drawn), -3.91%.
For `Cc1nc2sc3c(c2c(=O)n1NC(=O)CCl)CCCC3` the value was 9.31%.
